{"source": "PubChem BioAssay (NCATS)", "note": "Records with an inconclusive call do not appear. Where a call stands in place of a potency, no number is given. Calls of active or inactive are those of the source. Calls come from the whole dose curve; as a rule, active = well fitted inhibition curve with a large enough effect; inconclusive = small, poorly fitted or top-dose-only effect; inactive = flat fitted curve, though single readings scatter."}
{"molecular_target": "Calcium and integrin-binding protein 1 (Homo sapiens) (UniProt Q99828)", "sequence (Q99828 whole entry, looked up)": "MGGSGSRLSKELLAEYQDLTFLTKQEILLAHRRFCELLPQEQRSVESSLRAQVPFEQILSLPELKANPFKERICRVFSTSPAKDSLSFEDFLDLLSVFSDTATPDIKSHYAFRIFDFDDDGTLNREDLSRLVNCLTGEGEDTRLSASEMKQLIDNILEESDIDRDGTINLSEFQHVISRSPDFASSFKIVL", "test": "Primary qHTS for Identification of Calcium Integrin Binding Protein 1 (CIB1) Competitor (AID 1508620);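 note: GST tagged CIB1 binding a fluorescein labelled alphaIIb integrin peptide tracer; top concentration of the series differs between compounds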", "conditions": "CIB1-GST / FITC-alphaIIb peptide fluorescence polarization; series mostly up to 114 µM", "source_text": "Assay Provider: Ulhas P. Naik, PhD Sidney Kimmel Medical College Thomas Jefferson University, Philadelphia, PA Primary function of platelets is to maintain hemostasis. At the site of vascular injury, platelets adhere to adhesive proteins such as collagen and von Willebrand factor. Adherent platelets are activated and generate soluble platelet agonists such as thrombin, ADP and thromboxane A2. Following exposure of circulating platelets to these agonists, results in platelet shape change, granule secretion and activation of platelet integrin alphaIIb-beta3. Ligand binding to activated integrin alphaIIb-beta3 triggers outside-in signaling, leading to platelet aggregation, stabilization of platelet plug, and clot retraction. Upon atherosclerotic plaque rupture also causes platelet plug formation, which underlies a number of cardiovascular diseases such as myocardial infraction and stroke. A number of anti-platelet drugs such as aspirin, clopidogrel, prasugrel, vorapaxar, and eptifibatide are currently available to prevent the thrombotic complications. However, these anti-platelet agents have several limitations including inherent variability in individual responses, developing resistance, and serious bleeding side effects. For these reasons they are not suitable for long-term protection. Based on the experiences with current anti-platelet drugs, it appears that the most useful therapeutic approach is to intersect the secondary responses such as integrin outside-in signaling or recruitment of platelets by TxA2 and secreted ADP. Compounds, which can largely preserve the primary hemostatic function of platelets but inhibit secondary response will be most desired therapeutic agents for treatment of cardiovascular disease. CIB1 is a calcium integrin binding protein, which specifically interact with the alphaIIb subunit of integrin alphaIIb-beta3. Binding of CIB1 to alphaIIb regulates the outside-in signaling in platelets, which is needed for thrombus stabilization and thrombus growth. […] Therefore, we propose that discovery of a small molecule that can prevent the association of CIB1 and alphaIIb-beta3 will be a potential anti-platelet agent that can block the thrombus formation without undue effect on hemostasis. Reference: [1] Naik MU, Nigam A, Manrai P, et al. CIB1 deficiency results in impaired thrombosis: the potential role of CIB1 in outside-in signaling through integrin alpha IIb beta 3. J Thromb Haemost.\nPROTOCOL TABLES SEQUENCE No. (1, 2, 3, etc.); […] (e.g., Cells, Incubation, Reagent, etc.); VALUE and DESCRIPTION. 1; Reagent; 3 uL; Protein or buffer (4/3x) 2; Compound; 46 nL; Control inhibitor / compound library 3; Time; 15 min; Room temperature incubation 4; Reagent; 1 uL; Fluorescent labeled peptide (4x) 5; Time; 1000 rpm; Centrifuge 6; Time; 15 min; Room temperature incubation 7; Detection; Ex 480/ Em 540; ViewLux Fluorescence Read NOTES (numbers refer to sequence above) 1; Protein Mixture: C1B1-GST (final concentrations of 1 uM). […] 3; Room temperature incubation. 4; Fluorescent Labeled Peptide: FITC-aIIb (final concentration of 100 nM). Sequence of alphaIIb peptide: Acetyl-[…]-FITC (purity is 95.83%). 5; Centrifuge 1000 rpm (164 g) for 15 seconds. 6; Room temperature incubation. 7; ViewLux Fluorescent Polization Read: excitation = 480(20) / emission = 540(25) S and P; FITC Dichroic mirror."}
{"compound": "CCOC(=O)c1cccc(N)c1", "Potency": "inactive"}
{"compound": "COC1=CC(=O)C[C@@H](C)[C@]12Oc1c(Cl)c(OC)cc(OC)c1C2=O", "Potency": "inactive"}
{"compound": "COc1cc(-c2ccc(=O)[nH]n2)ccc1OC(F)F", "Potency": "inactive"}
{"compound": "CCC(=O)c1c(O)cc(O)cc1O", "Potency": "inactive"}
{"compound": "CCCCOc1ccc(C(=O)CCN2CCCCC2)cc1", "Potency": "inactive"}
{"compound": "C[C@]12CC[C@@H]3c4ccc(O)cc4CC[C@H]3[C@@H]1C[C@@H](O)[C@@H]2O", "Potency": "inactive"}
{"compound": "NC(=NCCCCCCN=C(N)/N=C(\\N)Nc1ccc(Cl)cc1)/N=C(\\N)Nc1ccc(Cl)cc1", "Potency": "inactive"}
{"compound": "NCCCC[C@H](N[C@@H](CCc1ccccc1)C(=O)O)C(=O)N1CCC[C@H]1C(=O)O", "Potency": "inactive"}
{"compound": "O=c1c(-c2ccccc2)c1-c1ccccc1", "Potency": "inactive"}
{"compound": "Oc1c(I)cc(I)c2cccnc12", "Potency": "inactive"}
{"compound": "CC(=O)N/N=C/c1ccc([N+](=O)[O-])o1", "Potency": "inactive"}
{"compound": "CCN(CCCCOC(=O)c1ccc(OC)c(OC)c1)C(C)Cc1ccc(OC)cc1", "note": "(stereo not given)", "Potency": "inactive"}
{"compound": "COc1ccc(CN2CCN(C(c3ccc(F)cc3)c3ccc(F)cc3)CC2)c(OC)c1OC", "Potency": "inactive"}
{"compound": "COc1cc(C(=S)N2CCOCC2)cc(OC)c1OC", "Potency": "inactive"}
{"compound": "Cc1onc(-c2c(Cl)cccc2Cl)c1C(=O)N[C@@H]1C(=O)N2[C@@H]1SC(C)(C)[C@@H]2C(=O)O", "Potency": "inactive"}
{"compound": "CC1=C(C(=O)OC(C)C)C(c2cccc([N+](=O)[O-])c2)C(C(=O)OC2CN(C(c3ccccc3)c3ccccc3)C2)=C(N)N1", "note": "(stereo not given)", "Potency": "inactive"}
{"compound": "CC(C)(C)CC(C)(C)c1ccc(O)c(Cc2ccc(Cl)cc2Cl)c1", "Potency": "inactive"}
{"compound": "C[C@@H]1C[C@H]2[C@@H]3C[C@H](F)C4=CC(=O)C(Cl)=C[C@]4(C)[C@@]3(F)[C@@H](O)C[C@]2(C)[C@@]1(O)C(=O)CO", "Potency": "inactive"}
{"compound": "O=C1c2ccccc2C(=O)C1c1ccccc1", "Potency": "inactive"}
{"compound": "CCCOC(C(=O)OC1CCN(C)CC1)(c1ccccc1)c1ccccc1", "Potency": "inactive"}
{"compound": "Oc1cc(O)c2c(c1)O[C@H](c1ccc(O)c(O)c1)[C@H](O)C2", "Potency": "inactive"}
{"compound": "Clc1ccc2c(c1)CCc1cccnc1C2=C1CCNCC1", "Potency": "inactive"}
{"compound": "C[C@]12CCC(=O)C=C1[C@@H]1C[C@@H]1[C@H]1[C@@H]3[C@@H]4C[C@@H]4[C@@]4(CCC(=O)O4)[C@@]3(C)CC[C@@H]12", "Potency": "inactive"}
{"compound": "CC(Cc1cccc(C(F)(F)F)c1)NCCOC(=O)c1ccccc1", "note": "(stereo not given)", "Potency": "inactive"}
{"compound": "CCCCCCCCCCOCC(O)CN", "note": "(stereo not given)", "Potency": "inactive"}
{"compound": "CN1C(CCl)Nc2cc(Cl)c(S(N)(=O)=O)cc2S1(=O)=O", "note": "(stereo not given)", "Potency": "inactive"}
{"compound": "CN(C)/N=N/c1nc[nH]c1C(N)=O", "Potency": "inactive"}
{"compound": "CC1=C(C(=O)O)N2C(=O)[C@@H](NC(=O)[C@H](N)c3ccc(O)cc3)[C@H]2SC1", "Potency": "inactive"}
{"compound": "CC(=O)OCC(=O)[C@@]12N=C(C)O[C@@H]1C[C@H]1[C@@H]3CCC4=CC(=O)C=C[C@]4(C)[C@H]3[C@@H](O)C[C@@]12C", "Potency": "inactive"}
{"compound": "C[C@]12CCC(=O)C=C1CC[C@H]1[C@@H]3CC[C@](O)(C(=O)CO)[C@@]3(C)C[C@H](O)[C@@]12F", "Potency": "inactive"}
{"compound": "Cc1cc(N)c2cc(NC(=O)Nc3ccc4nc(C)cc(N)c4c3)ccc2n1", "Potency": "inactive"}
{"compound": "CN1CCCC(CC2c3ccccc3Sc3ccccc32)C1", "note": "(stereo not given)", "Potency": "inactive"}
{"compound": "C=C1C(=C/C=C2\\CCC[C@]3(C)[C@@H]([C@H](C)/C=C/[C@@H](O)C4CC4)CC[C@@H]23)C[C@@H](O)C[C@@H]1O", "Potency": "inactive"}
{"compound": "OC(CCN1CCCCC1)(c1ccccc1)c1ccccc1", "Potency": "inactive"}
{"compound": "CN1CCN(C(c2ccccc2)c2ccccc2)CC1", "Potency": "inactive"}
{"compound": "CCCC(=O)O[C@]1(C(=O)CO)CC[C@H]2[C@@H]3CCC4=CC(=O)CC[C@]4(C)[C@H]3[C@@H](O)C[C@@]21C", "Potency": "inactive"}
{"compound": "CCCCCCCCCCCCCCNCCO", "Potency": "inactive"}
{"compound": "Nc1ccc(C(=O)Nc2ccccc2N)cc1", "Potency": "inactive"}
{"compound": "CCN(CC)C(=O)/C(C#N)=C/c1cc(O)c(O)c([N+](=O)[O-])c1", "Potency": "inactive"}
{"compound": "CC[C@@H](CO)NCCN[C@@H](CC)CO", "Potency": "inactive"}
